Several values for one entry are separate records, joined by “and”; a condition that tells them apart may be missing. Equal values may be shown once. This is part of a sample that, as a whole, favours compounds with a hit. Of some 79,000 tested, about 15% had one in any assay. Some compounds were tested as several samples or in several runs, with calls that do not always agree. Activity calls are given as the source filed them. Cut-off read from the data, not from the text of the source: active = growth inhibition above about 70%; inactive = the rest.
Tests used:
[1] = NCI Yeast Anticancer Drug Screen. Data for the rad52 strain (AID 147);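 note: 0% = growth of vehicle-treated control cultures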; details: S. cerevisiae rad52 mutant growth inhibition, stronger effect = higher value
Outline: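 Yeast strain carrying a DNA damage repair alteration was exposed to test compounds. Growth inhibition was measured relative to vehicle-treated controls.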

[2] = NCI Yeast Anticancer Drug Screen. Data for the wt1 strain (AID 149);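 note: 0% = growth of vehicle-treated wt1 cultures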; details: S. cerevisiae wt1 strain (SPY 50644) growth inhibition, stronger effect = higher value
Outline: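 Readout: yeast growth inhibition, normalised to vehicle controls, in the wt1 strain exposed to test compounds.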

[3] = NCI Yeast Anticancer Drug Screen. Data for the rad50EPP+ strain (AID 151);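 note: 0% = growth of vehicle-treated control cultures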; details: S. cerevisiae rad50 mutant strain, stronger effect = higher value
Outline: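 Yeast strain carrying rad50 alteration (rad50EPP+) exposed to compounds; growth inhibition measured relative to vehicle-treated controls.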

[4] = NCI Yeast Anticancer Drug Screen. Data for the mgt1 strain (AID 153); details: S. cerevisiae mgt1 mutant growth inhibition, stronger effect = higher value
Outline: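 Yeast mgt1 strain (DNA repair/cell-cycle alteration panel) exposed to compounds; growth inhibition measured relative to vehicle-treated controls.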

[5] = NCI Yeast Anticancer Drug Screen. Data for the rad50 strain (AID 155);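 note: 0% = growth of vehicle-only cultures of the same strain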; details: S. cerevisiae rad50 strain growth inhibition, stronger effect = higher value
Outline: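 Compounds were tested on a yeast strain with an engineered DNA damage repair alteration; the reported value is growth inhibition normalised to vehicle treatment.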

[6] = NCI Yeast Anticancer Drug Screen. Data for the mec2-1 strain (AID 157); details: S. cerevisiae mec2-1 strain, stronger effect = higher value
Outline: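 mec2-1 yeast strain, carrying an alteration in DNA damage repair or cell cycle control, was exposed to compounds; growth inhibition was measured relative to vehicle-treated controls.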

[7] = NCI Yeast Anticancer Drug Screen. Data for the rad14 strain (AID 159);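 note: 0% = growth of vehicle-treated control cultures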; details: S. cerevisiae rad14 strain growth inhibition, stronger effect = higher value
Outline: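 Compound-treated yeast with a defined DNA-repair lesion; growth inhibition normalised to vehicle-treated cultures.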

[8] = NCI Yeast Anticancer Drug Screen. Data for the sgs1 mgt1 strain (AID 161);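 note: 0% = growth of cultures given vehicle only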; details: S. cerevisiae sgs1 mgt1 strain, stronger effect = higher value
Outline: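 This yeast growth screen uses a strain with defined DNA-repair lesions; compound-treated growth is compared with vehicle-treated growth.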

[9] = NCI Yeast Anticancer Drug Screen. Data for the CLN2oe strain (AID 163);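 note: 0% = growth of vehicle-only control cultures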; details: S. cerevisiae CLN2oe strain, stronger effect = higher value
Outline: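 Yeast cells carrying a defined cell-cycle control alteration were exposed to test compounds. Growth inhibition was scored against vehicle-treated control cultures.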

[10] = NCI Yeast Anticancer Drug Screen. Data for the cln2 rad14 strain (AID 165);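 note: 0% = growth equal to vehicle treated cultures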; details: S. cerevisiae cln2 rad14 strain, stronger effect = higher value
Outline: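 Yeast carrying cln2 and rad14 alterations (cell cycle control and DNA damage repair) were exposed to compounds. Growth inhibition was measured against vehicle-treated controls.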

[11] = NCI Yeast Anticancer Drug Screen. Data for the bub3 strain (AID 167); details: S. cerevisiae bub3 mutant strain, stronger effect = higher value
Outline: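 Growth of a checkpoint-deficient yeast mutant is measured after compound exposure. Values represent inhibition relative to vehicle.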

[12] = NCI Yeast Anticancer Drug Screen. Data for the wt2 strain (AID 169);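 note: 0% = growth of vehicle-treated yeast cultures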; details: S. cerevisiae wt2 strain growth inhibition, stronger effect = higher value
Outline: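 Yeast cells were exposed to test compounds, and growth inhibition was measured relative to vehicle-treated controls.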

[13] = NCI Yeast Anticancer Drug Screen. Data for the mlh1 strain (AID 171);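 note: 0% = growth of vehicle-treated control cultures of the same strain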; details: S. cerevisiae mlh1 strain growth inhibition, stronger effect = higher value
Outline: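 Yeast carrying a defined genetic alteration in DNA damage repair or cell cycle control were exposed to test compounds. Growth inhibition was measured relative to vehicle-treated controls.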

[14] = NCI Yeast Anticancer Drug Screen. Data for the sgs1 strain (AID 173);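 note: 0% = growth of vehicle-only control cultures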; details: S. cerevisiae sgs1 mutant, stronger effect = higher value
Outline: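 Yeast mutant strains carrying defined defects in DNA damage repair or cell cycle control were exposed to test compounds. Growth inhibition was scored against vehicle-treated controls.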

[15] = NCI Yeast Anticancer Drug Screen. Data for the mlh1 rad18 strain (AID 175); details: S. cerevisiae mlh1 rad18 strain growth inhibition, stronger effect = higher value
Outline: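 Growth inhibition of the yeast strain was measured after compound exposure and expressed relative to vehicle-treated controls. The strain carries defined defects in DNA damage repair.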

[16] = NCI Yeast Anticancer Drug Screen. Data for the rad18 strain (AID 177); details: S. cerevisiae rad18 mutant growth inhibition, stronger effect = higher value
Outline: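 Yeast carrying a defined DNA damage repair alteration were exposed to compounds. Growth inhibition was expressed relative to vehicle-treated controls.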

[17] = at 5.0 µM (retest, dose inferred, filed as 0.5)
[18] = at 50.0 µM (retest, dose inferred, filed as 5.0)

Measured: growth inhibition

COc1ccc([N+]2=NC(c3ccc([N+](=O)[O-])cc3)=NN(c3ccccc3)C2)cc1
92% (active) and 59% (inactive): [13]; at 100.0 µM
90% (active) and 56% (inactive): [11]; at 100.0 µM
91% (active) and 63% (inactive): [7]; at 100.0 µM
92% (active) and 50% (inactive): [6]; at 100.0 µM
82% (active) and 58% (inactive): [3]; at 100.0 µM
78.8% (active) and 63.6% (inactive): [8]; at 50.0 µM
inactive: [1]; at 1.2 µM -3% and -1% | [1]; at 3.7 µM -1% and 1% | [1]; at 11.0 µM 1% and 2% | [1]; at 33.0 µM 37% and 12% | [2]; at 1.2 µM 1% | [2]; at 3.7 µM 0% | [2]; at 11.0 µM -3% and -5% | [2]; at 33.0 µM 1% and -2% | [3]; at 1.2 µM -10% and -9% | [3]; at 3.7 µM -4% and -5% | [3]; at 11.0 µM 3% and 4% | [3]; at 33.0 µM 32% and 9% | [4]; at 1.2 µM -1% | [4]; at 3.7 µM -2% and -6% | [4]; at 11.0 µM -1% and 2% | [4]; at 33.0 µM 43% and -6% | [5]; at 1.2 µM -6% and -5% | [5]; at 3.7 µM -16% | [5]; [17] 8% and 7% | [5]; at 11.0 µM -17% and -13% | [5]; at 33.0 µM 34% and 11% | [5]; [18] 52% and 31% | [6]; at 1.2 µM -5% and -1% | [6]; at 3.7 µM -5% and -2% | [6]; [17] -10% and -3% | [6]; at 11.0 µM -5% and 1% | [6]; at 33.0 µM 6% and 5% | [6]; [18] 21% and 4% | [7]; at 1.2 µM 2% | [7]; at 3.7 µM 1% | [7]; at 11.0 µM 4% and 2% | [7]; at 33.0 µM 14% and 9% | [8]; [17] 2% and -1% | [8]; [18] 22% and 50% | [9]; at 1.2 µM 0% and 5% | [9]; at 3.7 µM -3% and 0% | [9]; at 11.0 µM -7% and 4% | [9]; at 33.0 µM 21% and 9% | [10]; [17] 5% and -13% | [10]; [18] 48% and 43% | [10]; at 50.0 µM 51% and 38.8% | [11]; at 1.2 µM 5% and 1% | [11]; at 3.7 µM 17% and 4% | [11]; [17] 15% and 17% | [11]; at 11.0 µM 17% and 9% | [11]; at 33.0 µM 35% and 5% | [12]; at 1.2 µM 0% and 1% | [12]; at 3.7 µM -1% | [12]; at 11.0 µM -2% | [12]; at 33.0 µM 27% and 7% | [13]; at 1.2 µM 0% | [13]; at 3.7 µM -2% and -3% | [13]; at 11.0 µM -1% and -3% | [13]; at 33.0 µM 14% and 16% | [14]; at 1.2 µM -2% and -3% | [14]; at 3.7 µM 3% and -1% | [14]; at 11.0 µM 8% | [14]; at 33.0 µM 48% and 42% | [15]; [17] 4% and 9% | [15]; [18] 67% and 51% | [16]; at 1.2 µM -8% and -5% | [16]; at 3.7 µM -2% and -3% | [16]; at 11.0 µM 12% and 15% | [16]; at 33.0 µM 34% and 33%
active: [1]; at 100.0 µM 91% | [2]; at 100.0 µM 94% and 89% | [5]; at 50.0 µM 78.3% and 73.8% | [5]; at 100.0 µM 90% and 88% | [6]; at 50.0 µM 75.2% and 70.8% | [9]; at 100.0 µM 90% and 70% | [11]; [18] 84% and 88% | [11]; at 50.0 µM 90.5% and 91.4% | [12]; at 100.0 µM 93% | [14]; at 100.0 µM 93% and 92% | [15]; at 50.0 µM 87.9% and 86.3% | [16]; at 100.0 µM 90% and 87%
93% (active) and 41% (inactive): [4]; at 100.0 µM

O=C(O)CCCc1cc(I)c(N(CCCl)CCCl)c(I)c1
inactive: [1]; at 1.2 µM -18% | [1]; at 3.7 µM -35% | [1]; at 11.0 µM -14% | [2]; at 1.2 µM -59% | [2]; at 3.7 µM -53% | [2]; at 11.0 µM -59% | [2]; at 33.0 µM 68% | [3]; at 1.2 µM -25% | [3]; at 3.7 µM -15% | [3]; at 11.0 µM -27% | [3]; at 33.0 µM -23% | [3]; at 100.0 µM -33% | [4]; at 1.2 µM -20% | [4]; at 3.7 µM -42% | [4]; at 11.0 µM -42% | [5]; at 1.2 µM -60% | [5]; at 3.7 µM -55% | [5]; [17] 41% | [5]; at 11.0 µM -35% | [5]; at 33.0 µM 45% | [5]; at 50.0 µM 37.9% | [6]; at 1.2 µM -77% | [6]; at 3.7 µM -73% | [6]; [17] 11% | [6]; at 11.0 µM -36% | [6]; at 33.0 µM 60% | [6]; at 50.0 µM 69.1% | [7]; at 1.2 µM -59% | [7]; at 3.7 µM -59% | [7]; at 11.0 µM -26% | [7]; at 33.0 µM 37% | [8]; [17] 50% | [8]; at 50.0 µM 46.2% | [9]; at 1.2 µM -13% | [9]; at 3.7 µM -23% | [9]; at 11.0 µM -13% | [10]; [17] 45% | [10]; at 50.0 µM 53.5% | [11]; at 1.2 µM -58% | [11]; at 3.7 µM -37% | [11]; [17] 51% | [11]; at 11.0 µM -60% | [11]; at 50.0 µM 48%
active: [1]; at 33.0 µM 75% | [1]; at 100.0 µM 96% | [2]; at 100.0 µM 98% | [4]; at 33.0 µM 80% | [4]; at 100.0 µM 97% | [5]; [18] 98% | [5]; at 100.0 µM 94% | [6]; [18] 99% | [6]; at 100.0 µM 95% | [7]; at 100.0 µM 95% | [8]; [18] 99% | [9]; at 33.0 µM 87% | [9]; at 100.0 µM 97% | [10]; [18] 98% | [11]; at 33.0 µM 73% | [11]; [18] 97% | [11]; at 100.0 µM 94%
